# Assay results as given in PubChem BioAssay (NCI).
# “And” between values parts separate entries of the source, which are not always exact repeats. Equal entries are not always repeated. The panel holds about 83,000 compounds, 20% with a hit somewhere; the sample as a whole holds those more often.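 Activity criterion: percent growth below 10, measured after cells in 96-well plates were exposed to a single compound concentration for 48 hours.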 Unmarked numbers belong to inactive results. The source made the active and inactive calls.
# Key:
# Assay in all cases: NCI-60 one-dose screen, 48 h (100 = growth as untreated, 0 = no growth, -100 = all killed)
# Settings in all cases: 10 µM unless noted
# NCI-H23 lung = system: NCI-H23 lung
# NCI-H226 lung = system: NCI-H226 lung
# NCI-H322M lung = system: NCI-H322M lung
# HOP-62 NSCLC = system: HOP-62 NSCLC
# NCI-H460 lung = system: NCI-H460 lung
# HOP-92 NSCLC = system: HOP-92 NSCLC
# NCI-H522 lung = system: NCI-H522 lung
# A549/ATCC NSCLC = system: A549/ATCC NSCLC
# 786-0 renal = system: 786-0 renal
# COLO 205 colon = system: COLO 205 colon
Compound,growth (NCI-H23 lung),growth (NCI-H226 lung),growth (NCI-H322M lung),growth (HOP-62 NSCLC),growth (NCI-H460 lung),growth (HOP-92 NSCLC),growth (NCI-H522 lung),growth (A549/ATCC NSCLC),growth (786-0 renal),growth (COLO 205 colon)
CCC(=O)c1cc(C(=O)OC)c2ccc3c4ccccc4ccc3n12,85.2%,50.4%,93.5%,65.4%,26.1%,88.7%,102%,67.9%,66.8%,80.5%
COc1cc(/C=N/NC(=O)c2ccc(OCc3nc4ccc(C)cc4[nH]3)cc2)cc(OC)c1OC,22.3%,43%,66.2%,62.5%,33.6%,96.5%,28.1%,28.4%,41.2%,8.02% (active)
COc1ccc2[nH]c(O)c(N=Nc3nc(-c4ccccc4)cs3)c2c1,23.9%,11.2%,26.5%,21.3%,12.3%,-8.09% (active),8.94% (active),2.49% (active),-44.8% (active),30%
S=C(Nc1ccccc1)Nc1ccc(OCc2nc3ccc(Cl)cc3[nH]2)cc1,88%,97.5%,89.5%,90.4%,88.2%,115%,61.1%,88.2%,94.5%,114%
Nc1nn2c(-c3cc4ccccc4oc3=O)ccnc2c1N=Nc1ccccc1,12.5%,35.1%,65.4%,22.3%,44.4%,30.2%,25.3%,100%,41.4%,114%
CCCCCCCCCc1ccc(C(=O)Nc2cc(C)ccc2C(=O)OC)cc1,102%,98.9%,112%,107%,115%,61.6%,101%,114%,101%,131%
CCc1ccc(SC2c3cc(OC)ccc3Oc3nc(N)c(C#N)c(N)c32)cc1 (stereo not given),-5.83% (active),-6.69% (active),-48% (active),1.33% (active),3.96% (active),-38.5% (active),-8.76% (active),-41.2% (active),-54.6% (active),-68.9% (active)
Nc1nc2cc(-c3ccc4ncnc(NCc5ccccc5)c4c3)ccc2o1,24.4%,-45.9% (active),-19.8% (active),-46.1% (active),7.02% (active),-39.5% (active),-12.1% (active),11.4%,9.02% (active),52.9%
O=C(O)CC1S/C(=N/N=C/c2nc3ccccc3s2)NC1=O (stereo not given),96.2%,101%,106%,108%,94.7%,136%,104%,96%,80.9%,135%
COc1ccc(N=Nc2c(N)nn3c(-c4ccc(F)cc4)ccnc23)cc1,43.7%,87.8%,84.3%,34.6%,64.7%,100%,86.5%,43%,92.3%,94.4%
CC1=C(C(=O)Nc2ccccc2)C(c2ccc3ccccc3c2)n2c(nc3ccccc32)N1 (stereo not given),73.3%,84%,66.3%,113%,-45.5% (active),64.2%,63%,8.83% (active),10.6%,112%
NC1(c2ccc(-c3ccc4ncnc(NCc5ccccc5)c4c3)cn2)COC1,108% and 105%,103% and 111%,109% and 97%,118% and 112%,106% and 112%,112% and 120%,109% and 105%,111% and 109%,115% and 104%,112% and 126%
CCOC(=O)/C(F)=C/C1CC1CCc1ccc(OCC)cc1 (stereo not given),87.3%,86.8%,82.5%,124%,59.2%,91.7%,97.5%,50.5%,105%,41.8%
CCCCCCCCc1ccc(C(=O)Nc2cccc(O)c2)cc1,78.9%,67.8%,95.9%,101%,90.5%,-4.35% (active),23%,90.3%,73.5%,121%
CCCCNc1ccc2c3c(cccc13)C(=O)N(c1cccc(-c3nn(-c4ccccc4)cc3-c3nc4ccccc4s3)c1)C2=O,93.1%,83.5%,104%,107%,110%,100%,99.1%,117%,101%,109%
Cc1cnc2ccc(Oc3ccccc3-c3ccccc3)nn12,96.6%,106%,103%,124%,118%,122%,108%,117%,102%,131%
CCCCCCCCc1ccc(C(=O)Nc2ccc(C)cc2C(=O)O)cc1,85.2%,84.3%,91.1%,96.3%,88.4%,10.4%,73.2%,66.8%,89.6%,119%
CC[C@]12C=CCN3CC[C@@]4(c5ccc(OC)cc5N(C)[C@H]4[C@@](O)(C(=O)OC)[C@@H]1OC(=O)CCC[P+](c1ccc(OC)cc1)(c1ccc(OC)cc1)c1ccc(OC)cc1)[C@@H]32,-92.5% (active),-80.3% (active),-97.7% (active),-81.6% (active),-85.2% (active),-82.9% (active),-89.4% (active),-91.4% (active),-89.5% (active),-64.4% (active)
COc1ccc(-c2cc(C(=O)OCc3ccc(Br)cc3)nn2-c2ccc(S(C)(=O)=O)cc2)cc1OC,93.6%,82%,90.9%,75.9%,91.1%,69.5%,52.8%,78.6%,75%,110%
COc1cc(C2C(C(=O)OCc3ccccc3)=C(C)Nc3nc4ccccc4n32)cc(OC)c1OC (stereo not given),45.8%,-37.3% (active),40.9%,31.1%,16%,-0.272% (active),-7% (active),34.9%,-66.1% (active),52.5%
O=C1Nc2cc(-c3ccc(NS(=O)(=O)c4ccc([N+](=O)[O-])cc4)cc3)ccc2/C1=C/c1ccc[nH]1,3.29% (active),-12.3% (active),62.2%,0.132% (active),3.96% (active),-29.9% (active),-5.99% (active),-31.9% (active),-8.24% (active),-31.8% (active)
O=C(c1ccc(Cl)cc1)C1[C@H](c2ccccc2Cl)[C@@H](c2ccccc2)NC12C(=O)Nc1ccc(Cl)cc12 (stereo not given in full),-70.1% (active),-86.1% (active),-22.1% (active),-72.4% (active),-69.2% (active),-75.6% (active),-50.6% (active),-23% (active),-54.5% (active),-91.4% (active)
N#Cc1cc(-c2ccc3ncnc(N4CCc5cc(F)c(Cl)cc54)c3c2)cnc1N,50.2%,59.1%,38.4%,77.5%,5.5% (active),1.74% (active),46%,42%,22.1%,12.2%
COc1cc(/C=C/C(=O)c2cnn(-c3cc(=O)[nH]c4ccc(Cl)cc34)c2C)cc(OC)c1OC,-55.9% (active),-24.2% (active),7.2% (active),-68.3% (active),-39.1% (active),-11.9% (active),-62.9% (active),-17.1% (active),-43.9% (active),-67.7% (active)
CCOC(=O)/C(F)=C/C1CC1C1CCN(C(=O)OC(C)(C)C)CC1 (stereo not given),93.8%,95.2%,102%,118%,98.1%,119%,104%,78.4%,105%,72.4%
